From PubChem BioAssay (NCATS)
Records with an inconclusive call do not appear. The source made the active and inactive calls. Calls come from the whole dose curve; as a rule, active = well fitted inhibition curve with a large enough effect; inconclusive = small, poorly fitted or top-dose-only effect; inactive = flat fitted curve, though single readings scatter.

Experiments:
Assay in all cases: qHTS profiling for inhibitors of Plasmodium falciparum proliferation (AID 504749); note: nearly all actives have a fitted effect of over 60% in size
Conditions in all cases: P. falciparum in erythrocytes, SYBR Green DNA, 72 h; series mostly up to 28.7 µM
[1] = tested on: CP194
In short: (§1)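 In a 72 h erythrocytic culture (37 C, humidified, 5% CO2) at 2.5% hematocrit and 0.3% starting parasitemia, compounds were tested; SYBR Green I in detergent lysis buffer stained parasite DNA overnight.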

[2] = tested on: CP201
In short: as §1

[3] = tested on: CP203
In short: as §1

[4] = tested on: CP211
In short: as §1

[5] = tested on: CP215
In short: as §1

[6] = tested on: CP217
In short: as §1

[7] = tested on: CP237
In short: as §1

[8] = tested on: CP238
In short: as §1

[9] = tested on: CP247
In short: as §1

[10] = tested on: CP250
In short: as §1

[11] = tested on: CP252
In short: as §1

[12] = tested on: CP256
In short: as §1

[13] = tested on: CP260
In short: as §1

[14] = tested on: CP262
In short: as §1

[15] = tested on: CP265
In short: as §1

[16] = tested on: CP266
In short: as §1

[17] = tested on: CP268
In short: as §1

[18] = tested on: CP269
In short: as §1

[19] = tested on: CP286
In short: as §1

[20] = tested on: CP291
In short: as §1

Measured: Potency
Potency is the fitted concentration of half-maximal effect.

Nc1nc(=O)n([C@@H]2CS[C@H](CO)O2)cc1F
inactive: all assays above

CC(=O)Nc1ccc(OC(=O)c2ccccc2O)cc1
inactive: all assays above

C[C@H](O)CN(C)C
inactive: all assays above

CCc1ccc(S(=O)(=O)O)cc1
inactive: all assays above

CNC(=O)C[C@@H](N)C(=O)N[C@@H](C(=O)N[C@@H]1C(=O)N2[C@@H]1SC(C)(C)[C@@H]2C(=O)O)c1ccc(O)cc1
inactive: all assays above

CC(C)[C@@H](N)C(=O)O
inactive: all assays above

CC1=CC(=C(c2ccc(N)cc2)c2ccc(N)cc2)C=CC1=N
active: [1] 3.79 µM | [2] 5.36 µM | [3] 4.26 µM | [4] 4.26 µM | [5] 4.78 µM | [6] 3.55 µM | [7] 3.16 µM | [8] 3.55 µM | [9] 1.12 µM | [10] 1 µM | [11] 3.16 µM | [12] 2.24 µM | [13] 2.51 µM | [14] 4.78 µM | [15] 3.16 µM | [16] 7.57 µM | [17] 6.01 µM | [18] 4.26 µM | [19] 1.41 µM | [20] 3.01 µM

Cc1ccc(S(=O)(=O)NCl)cc1
inactive: all assays above

O=C(NNCNNC(=O)c1ccncc1)c1ccncc1
inactive: all assays above

COC(=O)CC[C@H](N)C(=O)O
inactive: all assays above

COc1cc2c(cc1OC)[C@@H](Cc1cc(OC)c(OC)c(OC)c1)[N+](C)(CCCOC(=O)CC/C=C/CCC(=O)OCCC[N+]1(C)CCc3cc(OC)c(OC)cc3[C@H]1Cc1cc(OC)c(OC)c(OC)c1)CC2 (stereo not given in full)
inactive: all assays above

O=C(O)CCC/C=C\C[C@@H]1[C@@H](/C=C/[C@@H](O)COc2cccc(C(F)(F)F)c2)[C@H](O)C[C@@H]1O
inactive: all assays above

CN1C(=O)C[C@@H](C(=O)N[C@@H](Cc2cnc[nH]2)C(=O)N2CCC[C@H]2C(N)=O)NC1=O
inactive: all assays above

O=C(O)COc1ccc(CCNS(=O)(=O)c2ccccc2)s1
inactive: all assays above

CC1(O)CCC(C(C)(C)O)CC1 (stereo not given)
inactive: all assays above

CC(C)(C)CC(C)(C)c1cc(Cc2cc(C(C)(C)CC(C)(C)C)cc(-n3nc4ccccc4n3)c2O)c(O)c(-n2nc3ccccc3n2)c1
inactive: all assays above

CCCOC(=O)c1ccccc1O
inactive: all assays above

S=C1SCN(Cc2ccccc2)CN1Cc1ccccc1
inactive: all assays above

N[C@H](CC(=O)O)C(=O)O
inactive: all assays above

CCCCC(CC)COS(=O)(=O)O (stereo not given)
inactive: all assays above

O=C(O)/C=C/C(=O)Nc1ccc(S(=O)(=O)Nc2nccs2)cc1
inactive: all assays above

C=C(C)C1CC=C(C)CC1 (stereo not given)
inactive: all assays above

CCCCCCCCCCCCCCCCCC(=O)OC[C@@H](O)[C@H]1OC[C@H](O)[C@H]1O
inactive: all assays above

CCCCCCCCCCCCCCCCCC(=O)OCC(C)O (stereo not given)
inactive: all assays above

NC(N)=O
inactive: all assays above

O=C(NNCS(=O)(=O)O)c1ccncc1
inactive: all assays above

COC1=C(OC)C(=O)C(C/C=C(\C)CC/C=C(\C)CC/C=C(\C)CC/C=C(\C)CC/C=C(\C)CC/C=C(\C)CC/C=C(\C)CC/C=C(\C)CC/C=C(\C)CCC=C(C)C)=C(C)C1=O
inactive: all assays above

O=C(NCCNCC(O)COc1ccc(O)cc1)N1CCOCC1 (stereo not given)
inactive: all assays above

O=P(O)(O)OP(=O)(O)OP(=O)(O)O
inactive: all assays above

C=CCCCCCCCCC(=O)OC
inactive: all assays above

N=C(N)n1cccn1
inactive: all assays above

CC(/C=C/C=C(\C)C(=O)O[C@@H]1O[C@H](CO[C@@H]2O[C@H](CO)[C@@H](O)[C@H](O)[C@H]2O)[C@@H](O)[C@H](O)[C@H]1O)=C\C=C\C=C(C)\C=C\C=C(/C)C(=O)O[C@@H]1O[C@H](CO[C@@H]2O[C@H](CO)[C@@H](O)[C@H](O)[C@H]2O)[C@@H](O)[C@H](O)[C@H]1O
inactive: all assays above

COc1ccccc1N1CCN(CCCC(=O)c2ccc(F)cc2)CC1
inactive: all assays above

CCOC(C)OCC
inactive: all assays above

NCCN
inactive: all assays above

CCN(CC)CCOc1ccccc1OC
inactive: all assays above

CC/C=C\C/C=C\C/C=C\CCCCCCCC(=O)O
inactive: all assays above

CC(C)[C@H](N)C(=O)OCC(CO)OCn1cnc2c(=O)[nH]c(N)nc21 (stereo not given in full)
inactive: all assays above

C[Se]CC[C@H](N)C(=O)O
inactive: all assays above

NC(=O)[C@@H]1CCCN1C(=O)[C@H](Cc1cnc[nH]1)NC(=O)[C@@H]1CCC(=O)N1
inactive: all assays above

OCC1(CO)COC(C(Cl)(Cl)Cl)OC1
inactive: all assays above

O=S(=O)(O)CC(S)CS (stereo not given)
inactive: all assays above

CC1C(=O)CC2C3(C)CCC2(C(C)C(=O)O)C(=O)C13 (stereo not given)
inactive: all assays above

CN1c2c(nc(N)[nH]c2=O)NCC1CNc1ccc(C(=O)NC(CCC(=O)O)C(=O)O)cc1 (stereo not given)
inactive: all assays above

CC1CC(OC(=O)C(O)c2ccccc2)CC(C)(C)C1 (stereo not given)
inactive: all assays above

COc1ccc(/C=C/C(=O)O)cc1
inactive: all assays above

CN[C@@H]1[C@H](O[C@H]2[C@H](O[C@H]3[C@H](O)[C@@H](O)[C@H](N=C(N)N)[C@@H](O)[C@@H]3N=C(N)N)O[C@@H](C)[C@]2(O)C=O)O[C@@H](CO)[C@H](O)[C@H]1O
inactive: all assays above

CC(C)(C)c1ccc2c(S(=O)(=O)O)c(C(C)(C)C)ccc2c1
inactive: all assays above

O=C(O)c1ccc(NC(=O)[C@H](Cc2ccc(O)cc2)NC(=O)c2ccccc2)cc1
inactive: all assays above

CNC(=O)OCc1cccc(COC(=O)NC)n1
inactive: all assays above

C=CC[C@@H]1/C=C(\C)C[C@H](C)C[C@H](OC)[C@H]2O[C@@](O)(C(=O)C(=O)N3CCCC[C@H]3C(=O)O[C@H](/C(C)=C/[C@@H]3CC[C@@H](O)[C@H](OC)C3)[C@H](C)[C@@H](O)CC1=O)[C@H](C)C[C@@H]2OC
active: [1] 4.26 µM | [2] 5.36 µM | [3] 4.78 µM | [4] 4.78 µM | [5] 3.79 µM | [6] 3.16 µM | [7] 0.708 µM | [8] 1.12 µM | [9] 1.41 µM | [10] 0.891 µM | [11] 1 µM | [12] 0.708 µM | [13] 0.794 µM | [14] 4.26 µM | [15] 0.631 µM | [16] 8.49 µM | [17] 0.849 µM | [18] 3.79 µM | [19] 1 µM | [20] 6.75 µM

CC(=O)N=c1sc(S(N)(=O)=O)nn1C
inactive: all assays above

CCCCC/C=C\C/C=C\C/C=C\CCCCC(=O)O
inactive: all assays above
